The source of these data is PubChem BioAssay AID2685 (National Center for Advancing Translational Sciences (NCATS), 2010).

Structures are written as SMILES. Out of some 320,000 compounds screened, about 2,100 (0.66%) were called active. About 53% were inconclusive and are not listed. Calls follow the shape of the dose curve; as a rule, active = well fitted inhibition curve with a large enough effect in the signal ratio, with a control signal flat (not every such curve was filed as active); inconclusive = small, poorly fitted or top-dose-only effect, or effect the other way, or a change in a side signal; inactive = flat fitted curve, though single readings scatter; the % refers to the signal ratio. The list comes from a sample in which actives are over-represented; it also holds similar structures and randomly drawn compounds.
Potency is read from the fitted curve at half-maximal effect.

The experiment is described as follows: qHTS Assay for Lipid Storage Modulators in Drosophila S3 Cells.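 As to cell number change: cells counted by Cell Tracker Red CMTPX staining in the red channel.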 As to lipid storage change, negative = inhibition: % is scaled to controls: 0 for no effect and ±100 for the full control effect. To be noted: BODIPY lipid droplet fluorescence, 18-24 h, cells fed with added oleic acid; cell number change: measured here: cell count max response; series mostly up to 46.1 µM; lipid storage change, negative = inhibition: at the top concentration. Summed up:
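Drosophila S3 cells loaded with oleic acid (400 uM, as added) and compounds at several concentrations; lipid droplets imaged by 488-nm laser-scanning cytometry, 500–530 nm intensity and object ratio to cell channel. Percent activity normalized to 20 uM Triacsin C.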
(In qHTS, concentration-response curves come from the screen itself.)
On to `Cc1ccc(CNC(=O)Cc2nc3nc(C)cc(C)n3n2)cc1`, for which the “lipid storage change, negative = inhibition” value is -1.12% (inactive) and the cell number change is 1.61%.

With `O=C(CCN1C(=O)/C(=C/c2ccccc2F)SC1=S)Nc1ccccn1`, the result was inactive and the cell number change was 23.3%.

As to `Cc1cc(Cl)ccc1NC(=S)NCc1ccco1`, the “lipid storage change, negative = inhibition” value is -3.05% (inactive) and the cell number change stood at -9.3%.

With `CCc1c(C)sc(NC(=O)Cc2ccccc2OC)c1C(=O)N1CCOCC1`, the result was inactive and the cell number change stood at -8.21%.

Turning to `N=c1n(CCN2CCCCC2)c2ccccc2n1CC(O)c1ccco1` (stereo not given), the call was inactive and the cell number change is 15.8%.

For `Cc1ccc(NC(=O)c2cccs2)cc1[N+](=O)[O-]`, the “lipid storage change, negative = inhibition” value was 6.94% (inactive) and the cell number change is -1.31%.

For `COc1ccc(OC)c(/C=C/C(=O)N2CCN(S(=O)(=O)c3cc(C)ccc3C)CC2)c1`, the compound was classed as inactive and the cell number change was 6.55%.

`O=[N+]([O-])c1cccc(S(=O)(=O)NCc2ccncc2)c1`: the Potency was 10.3 µM (active) and the cell number change turned out to be -3.97%.

On to `CCN=C1SC(CC(=O)NC(C)c2ccccc2)C(=O)N1CC` (stereo not given), for which the “lipid storage change, negative = inhibition” value was -3.35% (inactive) and the cell number change was 8.53%.

Turning to `CCO[C@@H]1OC(C(=O)NC2CC2)=C[C@H](c2csc3ccccc23)[C@H]1CCCO`, the “lipid storage change, negative = inhibition” value is -22.9% (inactive) and the cell number change was 0.265%.

With `COc1ccc(C2=NN(C(=O)CSc3ncccn3)C(c3ccc(C)cc3)C2)cc1` (stereo not given), the “lipid storage change, negative = inhibition” value was -17% (inactive) and the cell number change is -13.1%.

`CCOC(=O)c1ccc(N2C(=O)c3n[nH]c(C)c3C2c2ccc(OC)cc2)cc1` (stereo not given): the “lipid storage change, negative = inhibition” value is 4.29% (inactive) and the cell number change stood at -20.7%.

`Cc1ccc(Nc2nc(-c3ccncc3)nc3ccccc23)cc1`: the “lipid storage change, negative = inhibition” value is 6.48% (inactive) and the cell number change came out at -7.93%.

Regarding `O=c1c2[nH]c3ccc(F)cc3c2ncn1Cc1ccncc1`, the “lipid storage change, negative = inhibition” value is 4.58% (inactive) and the cell number change is 1.6%.

Consider `CC(C)C(C(=O)NCC1CCCO1)N(C(=O)CNS(=O)(=O)c1ccccc1)c1ccc(F)cc1` (stereo not given), for which the compound was classed as inactive and the cell number change is 10.5%.

As for `COc1ccccc1CNN`, the “lipid storage change, negative = inhibition” value was -3.56% (inactive) and the cell number change was -17.3%.

Turning to `Cc1ccc2sc(NC(=O)CN3C(=O)c4ccccc4C3=O)nc2c1C`, the “lipid storage change, negative = inhibition” value was 19.1% (inactive) and the cell number change amounted to -0.832%.

Consider `COc1ccc(OC)c(NC(=O)c2cc3n(n2)C(C(F)(F)F)CC(c2ccc4c(c2)OCO4)N3)c1` (stereo not given), for which the “lipid storage change, negative = inhibition” value is -0.757% (inactive) and the cell number change was 16.6%.

As for `CC(=O)NC(Cc1ccccc1)C(=O)OCC(=O)c1ccc(F)cc1` (stereo not given), the “lipid storage change, negative = inhibition” value was -27.4% (inactive).

With `CC(=O)NC(=S)Nc1ccc(NC(=S)NC(=O)/C=C/c2ccco2)cc1`, the “lipid storage change, negative = inhibition” value was 8.43% (inactive) and the cell number change stood at 15.8%.

Regarding `Cc1n[nH]c(C)c1S(=O)(=O)N1CCc2ccccc21`, the “lipid storage change, negative = inhibition” value was 11.4% (inactive) and the cell number change is -2.98%.

For the compound `CC(C)(C)C1C/C(=C/c2ccco2)C(=O)/C(=C/c2ccco2)C1` (stereo not given), the Potency was 10.3 µM (active) and the cell number change is -6.47%.

As for `Cc1sc(NC(=O)c2ccco2)c(C(c2cccnc2)N2CCCC2)c1C` (stereo not given), the outcome was inactive and the cell number change is -20.2%.

Regarding `COc1ccc(-n2c(/C=C(\C)O)nc(=O)c3c(C)cc(C)nc32)cc1`, the call was inactive.

In the case of `Cn1c(=O)n(CC(=O)O)c(=O)c2c1nc1n2CCCN1Cc1ccccc1`, the “lipid storage change, negative = inhibition” value is -23.5% (inactive) and the cell number change was 6.57%.

For the compound `O=S(=O)(c1ccc(-c2ccccc2)cc1)N1CCCCC1`, the “lipid storage change, negative = inhibition” value was -13% (inactive) and the cell number change was 14.2%.

`CC1CCN(c2ccccc2NC(=O)c2ccc([N+](=O)[O-])o2)CC1`: the “lipid storage change, negative = inhibition” value was 20.1% (inactive) and the cell number change was 8.97%.

Regarding `Cc1cccc(NC(=O)c2ccc([N+](=O)[O-])o2)c1C`, the “lipid storage change, negative = inhibition” value is -1.69% (inactive) and the cell number change turned out to be 8.85%.

`O=C1CSC(c2cccnc2)N1c1ccc(Cl)cc1` (stereo not given): the “lipid storage change, negative = inhibition” value was -4.47% (inactive) and the cell number change is -17.2%.

Regarding `CCCCN(c1ccccc1)c1ncnc2nc[nH]c12`, the “lipid storage change, negative = inhibition” value was -13.1% (inactive) and the cell number change is 0.284%.

For `Cc1cc(C)c(C#N)c(SCCN2CCCCC2)n1`, the call was inactive and the cell number change is -24.3%.

Take `Cc1ccc(OCC(O)CN2CCN(c3ccccc3)CC2)cc1` (stereo not given): the “lipid storage change, negative = inhibition” value was 15.5% (inactive) and the cell number change was -26.7%.

On to `Cc1ccc(NC(=O)CN2C(=O)CSC2=O)cc1`, for which the “lipid storage change, negative = inhibition” value is 3.2% (inactive) and the cell number change was -1.37%.

Regarding `Cc1cc(C)cc(C(=O)N2CCN=C2SCc2ccc([N+](=O)[O-])cc2)c1`, the Potency was 16.4 µM (active) and the cell number change was 28.4%.

`O=C(CSc1nc2ccccc2c(=O)n1-c1ccc(F)cc1)NC1CCS(=O)(=O)C1` (stereo not given): the “lipid storage change, negative = inhibition” value was -12.7% (inactive).

In the case of `CSc1ccc(C(=O)C2CCCN(C(=O)c3cc4cc(F)ccc4[nH]3)C2)cc1` (stereo not given), the “lipid storage change, negative = inhibition” value was 10.5% (inactive) and the cell number change is 18.3%.

Take `CC1CCCCN1S(=O)(=O)c1ccc2c(c1)CCN2C(=O)C1CC1` (stereo not given): the Potency is 10.3 µM (active) and the cell number change was -5.7%.

For `CCN1CCc2c(sc(NC(=O)c3ccc(S(=O)(=O)N(C)CC4CCCO4)cc3)c2C(N)=O)C1` (stereo not given), the Potency was 2.91 µM (active) and the cell number change was -26.3%.

Turning to `C/C=N/NC(=O)c1cc(Br)ccc1O`, the “lipid storage change, negative = inhibition” value is 9.52% (inactive) and the cell number change came to 5.04%.

Consider `COc1ccc(C(=O)Nc2ccc3[nH]c(-c4cccc(OC)c4)cc(=O)c3c2)cc1`, for which the “lipid storage change, negative = inhibition” value was -2.62% (inactive) and the cell number change is 4.73%.

Regarding `Cc1ccc(Cl)cc1N(CC(=O)Nc1cccc(N(C)S(C)(=O)=O)c1)S(C)(=O)=O`, the Potency is 14.6 µM (active) and the cell number change was -15.4%.

As to `COc1cccc(Oc2cc(Cl)nc(N)n2)c1`, the “lipid storage change, negative = inhibition” value was 0.532% (inactive) and the cell number change is -10.3%.

As to `COc1ccccc1/C=C/C(=O)OCC(=O)c1cc(C)n(C)c1C`, the Potency was 1.3 µM (active) and the cell number change came out at -22.1%.

`O=C(Nc1nccs1)c1ccc(-c2ccc(F)cc2)o1`: the “lipid storage change, negative = inhibition” value is 2.16% (inactive) and the cell number change was 0.674%.

As for `C[C@H](C(=O)O)c1cccc(C(=O)c2ccccc2)c1`, the “lipid storage change, negative = inhibition” value is -15.8% (inactive) and the cell number change is 5.73%.

For `COc1ccc(OC)c(Nc2nc3nonc3nc2N2CCCC(C)C2)c1` (stereo not given), the “lipid storage change, negative = inhibition” value is 10.9% (inactive) and the cell number change came out at 7.7%.

Regarding `Cc1ccc2c(COC(=O)c3ccccc3Cl)cc(=O)oc2c1`, the Potency is 1.64 µM (active) and the cell number change was 0.403%.

On to `CC1=NN(C(N)=S)C(=O)C1N=Nc1ccc(S(N)(=O)=O)cc1` (stereo not given), for which the “lipid storage change, negative = inhibition” value is -1.77% (inactive) and the cell number change is 3.52%.

Regarding `Cc1cc(NC(=O)CCN2C(=O)/C(=C\c3ccccc3)SC2=S)no1`, the “lipid storage change, negative = inhibition” value is -5.44% (inactive) and the cell number change is -8.06%.

As for `CSc1ccc(C2C(C(=O)c3ccco3)=C(O)C(=O)N2c2nnc(SC)s2)cc1` (stereo not given), the Potency was 7.31 µM (active) and the cell number change came out at -24.7%.

Consider `Cc1cccc(N2CC(C(=O)Nc3nnc(SCc4cccnc4)s3)CC2=O)c1` (stereo not given), for which the “lipid storage change, negative = inhibition” value is 0.993% (inactive) and the cell number change was 0.463%.

Consider `COc1ccccc1CN1CCN(Cc2nc(Cc3ccccc3)no2)CC1`, for which the “lipid storage change, negative = inhibition” value was 6.75% (inactive) and the cell number change was -11.2%.

With `Cn1c(C(=O)OCC(=O)NCC2CCCO2)cc2sccc21` (stereo not given), the “lipid storage change, negative = inhibition” value was 0.961% (inactive) and the cell number change is 0.161%.

On to `CCn1nc(NC(=O)C(C)(C)C)c2cc3cccc(C)c3nc21`, for which the Potency is 2.91 µM (active) and the cell number change is 12.4%.

As to `CCOc1ccc(C(=O)NC(C(=O)NCC(c2cccs2)N(C)C)C(C)C)cc1` (stereo not given), the “lipid storage change, negative = inhibition” value was 16.5% (inactive) and the cell number change was -5.63%.

`COc1ccc(S(=O)(=O)N(C)CC(=O)N2CCCC2)cc1`: the “lipid storage change, negative = inhibition” value is -3.08% (inactive) and the cell number change is -6.74%.

For `COc1cccc(NC(=O)c2oc3ccc(S(=O)(=O)N4CCOCC4)cc3c2C)c1`, the “lipid storage change, negative = inhibition” value was 5.07% (inactive) and the cell number change came to 4.15%.

For the compound `c1ccc2c(c1)CCc1c(-c3ccncc3)n[nH]c1-2`, the Potency was 18.4 µM (active) and the cell number change was 7.47%.

For `COCCOC(=O)c1c(NC(=O)CNc2ccc(C)c(F)c2)sc(C(N)=O)c1C`, the “lipid storage change, negative = inhibition” value is 9.19% (inactive) and the cell number change is 3.82%.
